Bioassay records as filed in PubChem BioAssay.
Hits are enriched below; roughly 2.3% of the tested compounds scored in any of these assays.
SENP6 block = SENP6 protease inhibitors, primary screen, biochemical, luminescence, uHTS; Recombinant SENP6 catalytic domain, aminoluciferin luminescence; inhibition, % at 10 µM; 330,000 compounds, 1.8% hits; AID 2599, 2010;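 active = inhibition above about 50% at the single tested dose, limit read from the data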;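 note: plate controls were DMSO wells with enzyme for no effect and DMSO wells lacking enzyme for full effect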
Target sequence (Q9GZR1 628-1112 limits assumed): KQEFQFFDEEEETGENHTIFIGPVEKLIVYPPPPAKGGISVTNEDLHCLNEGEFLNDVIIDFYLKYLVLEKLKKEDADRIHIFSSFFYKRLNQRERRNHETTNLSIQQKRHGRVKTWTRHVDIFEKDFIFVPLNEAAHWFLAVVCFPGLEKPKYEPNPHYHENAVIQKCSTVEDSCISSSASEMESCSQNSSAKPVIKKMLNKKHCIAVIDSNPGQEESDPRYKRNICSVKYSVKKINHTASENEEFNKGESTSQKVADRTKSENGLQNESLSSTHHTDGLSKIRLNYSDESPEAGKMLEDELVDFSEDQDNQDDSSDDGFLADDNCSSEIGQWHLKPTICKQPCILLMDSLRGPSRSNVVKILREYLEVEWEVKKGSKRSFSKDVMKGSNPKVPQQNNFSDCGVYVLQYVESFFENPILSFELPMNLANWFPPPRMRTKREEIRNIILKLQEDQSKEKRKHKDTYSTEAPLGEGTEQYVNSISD
SENP8 block-1 = human SENP8 protease inhibitors, primary screen, biochemical, fluorescence, Nedd8 protein substrate, uHTS; recombinant SENP8; inhibition, % at 20 µM; 360,000 compounds, 0.64% hits; AID 602440, 2012; in the data active = inhibition mostly above about 40%, no sharp cut-off; inactive = mostly below about 27%
SENP8 block-2 = SENP8 protease inhibitors, primary screen, biochemical, luminescence. AID 2540, 2010. inhibition, % at 10 µM. 330,000 compounds, 1.2% hits. purified SENP8, Z-RLRGG-aminoluciferin cleavage; in the data active = inhibition above about 50%
SENP7 block = SENP7 protease inhibitors, primary screen, biochemical, luminescence, uHTS. Sentrin-specific protease 7 (Homo sapiens), Q9BQF6. recombinant SENP7, Z-RLRGG-aminoluciferin luminescence, 40 min. inhibition, % at 5 µM. 330,000 compounds, 1.5% hits. AID 434973, 2010;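 active = inhibition above about 50% at the single test dose, limit read from the data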;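 note: plate controls were DMSO with enzyme for no effect and no enzyme buffer wells for full effect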
LGR2 antag = inhibitors of bursicon-induced LGR2 CRE-luciferase signal, primary screen, cell-based, HEK293, CRE-luciferase reporter, bursicon stimulation; Drosophila bursicon receptor LGR2 (rickets); bursicon-stimulated, 4 h; inhibition, % at 9.99 µM; 380,000 compounds, 0.35% hits; AID 720647, 2013;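 active = drop in luminescence signal, shown as inhibition above about 50% in the replicate tests, limit read from the data, passing the limit was not always enough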;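 note: agonist challenge used bursicon conditioned medium at about half maximal strength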
HSP90 inh = HSP90 inhibitors, primary screen, cell lysate, luminescence | Rabbit reticulocyte lysate, luciferase refolding luminescence, 3 h | 290,000 compounds, 0.91% hits | Heat shock protein HSP 90 (rabbit reticulocyte lysate; luciferase refolding) | inhibition, % at 5.6 µM | AID 1789, 2009;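 active = inhibition above the screen-wide mean plus 3 SD, computed separately per campaign, cut at about 16% in these data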;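 note: 0% = DMSO wells and 100% = 60 µM geldanamycin wells; inhibitors lower the luminescence because luciferase stays unfolded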
SENP8 conf = SENP8 protease inhibitors, retest, confirmation, biochemical, luminescence, single concentration | shares compounds with SENP7 block | 6,200 compounds, 40% hits | Recombinant SENP8, Z-RLRGG-aminoluciferin luminescence, 60 min | inhibition, % at 12.5 µM;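 active = mean inhibition across replicates above about 50%, limit read from the data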
SENP6 confirm = SENP6 protease inhibitors, confirmation, biochemical, luminescence, single concentration; inhibition, % at 12.5 µM; shares compounds with SENP7 block; recombinant SENP6, Z-RLRGG-aminoluciferin luminescence; 6,200 compounds, 58% hits
SENP7 conf = SENP7 protease inhibitors, retest, confirmation, biochemical, luminescence, single concentration | shares compounds with SENP7 block | AID 488917, 2010 | 6,200 compounds, 69% hits | inhibition, % at 12.5 µM | recombinant SENP7, Z-RLRGG-aminoluciferin luminescence, 40 min
Casp3 SENP sel = caspase-3 protease inhibitors, confirmation, selectivity assay for SENP inhibitor project, biochemical, single concentration; shares compounds with SENP7 block; purified caspase-3, Z-DEVD-aminoluciferin luminescence, 60 min; inhibition, % at 12.5 µM; 6,200 compounds, 60% hits;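 active = mean inhibition above about 50%, limit read from the data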;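 note: plate controls were enzyme with DMSO for no effect and wells without caspase-3 for full effect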
Luc interf = counter-screen for SENP inhibitors: luminescence interference | shares compounds with SENP7 block | Pre-incubated SENP8/Z-RLRGG-aminoluciferin, luciferase luminescence interference | inhibition, % at 12.5 µM | 6,200 compounds, 39% hits | AID 488919;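 active = mean inhibition above about 50% when retested at one dose, limit read from the data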;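 note: plate controls were DMSO wells with completed reaction for no effect and substrate without enzyme for full effect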
Active calls of the source: *.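 Rule for the calls, unless noted: active = mean inhibition above about 50% in the one-dose retest (limit read from the data); inactive = the rest.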

What do the screens show for `Cn1c(=O)c2c(-c3ccccc3)n(-c3cccc(O)c3)cc2n(C)c1=O`?
SENP8 block-1: -372; LGR2 antag: -3

Results for O=C(Nc1ccsc1C(=O)O)c1cccc(Oc2ccccc2)c1 ?
SENP6 block: 93*; SENP8 block-1: 15; SENP8 block-2: 91*; SENP7 block: 28; LGR2 antag: 46; HSP90 inh: 13; SENP8 conf: 95*; SENP6 confirm: 96*; SENP7 conf: 99*; Casp3 SENP sel: 79*; Luc interf: 95*

What do the screens show for `Cc1ccc(-c2nnc(NCc3nc4ccccc4[nH]3)c3ccccc23)cc1S(=O)(=O)N1CCOCC1`?
SENP6 block: 8; SENP8 block-1: -66; SENP8 block-2: -2; SENP7 block: 4; HSP90 inh: -2

What do the screens show for `O=C(Nc1ccc2c(c1)OCCO2)c1cnc2ccccn2c1=O`?
SENP6 block: 57*; SENP8 block-1: 12; SENP8 block-2: 29; SENP7 block: 6; HSP90 inh: -3; SENP8 conf: 11; SENP6 confirm: -1; SENP7 conf: 10; Casp3 SENP sel: 39; Luc interf: 6

How did CCC(=O)N(C)C[C@@H]1Oc2cc(-c3ccc(OC)cc3)ccc2S(=O)(=O)N([C@H](C)CO)C[C@@H]1C do in these assays?
LGR2 antag: 0

What do the screens show for `C[C@@H]1CN([C@@H](C)CO)C(=O)c2cccc(NC(=O)C3CC3)c2O[C@H]1CN(C)Cc1ccc2c(c1)OCO2`?
LGR2 antag: 7

Results for O=C(N[C@@H]1CC[C@@H](CCNC(=O)c2cnccn2)O[C@@H]1CO)c1ccc2c(c1)OCO2 ?
LGR2 antag: -5

What do the screens show for `O=C(Nc1ccc2c(c1)OCO2)Nc1ccc(F)cc1F`?
SENP6 block: 90*; SENP8 block-1: 5; SENP8 block-2: 73*; SENP7 block: 90*; LGR2 antag: -59; HSP90 inh: -4; SENP8 conf: 76*; SENP6 confirm: 76*; SENP7 conf: 98*; Casp3 SENP sel: 89*; Luc interf: 86*

Results for O=C(O)CSc1nc2c(cnn2-c2ccccc2)c(=O)n1-c1ccc(Br)cc1 ?
SENP6 block: 56*; SENP8 block-1: 19; SENP8 block-2: 41; SENP7 block: 3; LGR2 antag: 4; HSP90 inh: 4; SENP8 conf: 40; SENP6 confirm: 37; SENP7 conf: 24; Casp3 SENP sel: 10; Luc interf: 60*
